These results are taken from the OligoGym collection.
Further: reference of the scale not given here.

One test addresses SEC11C. Put plainly: pooled miR-30 sensor sort-seq; sequence = guide strand. The settings on record: shRNA.
Regarding TTACTCTGTGAACTATTGGAAT, the sensor-assay potency score (higher = more potent) was -1.07.
As for TGAACTTTGATTACTCTGTGAA, the sensor-assay potency score (higher = more potent) stood at 0.177.
Still for that read-out and setting: the value for TTCAACTTTAAAAACAACTATT was -1.15; that for TCATGAACTTTGATTACTCTGT was 0.434; that for TAGTCATTCATTATTATGGTGA was -0.647.

The target of another test is SEC22B. The test is described as above. The settings on record: shRNA.
Turning to TCAATGTAGAGCTTCTTGGTTT, the sensor-assay potency score (higher = more potent) is -0.305.
Still for that read-out and setting: as for TTTCCTGAAAATATACACCTAC, the figure is 0.224; as for TTGGATTCTAATACACATCTCT, 0.391.
With TCGAGCACAACTGTCAATGTAG, the sensor-assay potency score (higher = more potent) was 0.24.
On the same count and under the same terms, as for TTCTAATACACATCTCTGTGAG, the figure is 0.118; as for TTCATTTTCAGGACATCTCTTT, 0.0656; as for TTTCAGGACATCTCTTTTCTTG, -0.395.
TCTAATACACATCTCTGTGAGC displayed a sensor-assay potency score (higher = more potent) of -0.275.
In turn, TAGCCTTTGAATCCAATGCTGA yielded a sensor-assay potency score (higher = more potent) of -0.568.
As for TAATATAATTCACTTACCCTAA, the sensor-assay potency score (higher = more potent) was -0.417.
With TCGTTGTAACACTTCTTCGATA, the sensor-assay potency score (higher = more potent) is -1.15.

Another test deals with SEC61B. The description is as above. The settings on record: shRNA.
The sequence ATCTTCTGTGTAGAATCGCCAC yielded a sensor-assay potency score (higher = more potent) of -0.702.
On the same count and under the same terms, the value for AAATGTGCAACATAAATACAGA was -1.05.
Take TAGAATCGCCACATCCCCCCGG: the sensor-assay potency score (higher = more potent) is -0.342.
Still for that read-out and setting: as for TTCCTCTGCCGGACAGTGGATC, the figure is -1.27.
On the same count and under the same terms, the value for TTCTGTGTAGAATCGCCACATC was -0.647.
On to TACTGGAACAGGGCCAACTTTG, for which the sensor-assay potency score (higher = more potent) was -1.5.
Consider TCTTCTGTGTAGAATCGCCACA, for which the sensor-assay potency score (higher = more potent) is -0.746.
In turn, TGGAACAGGGCCAACTTTGAGC gave a sensor-assay potency score (higher = more potent) of -1.17.
Consider TGCAACATAAATACAGAAGCGA, for which the sensor-assay potency score (higher = more potent) is -0.661.
As for TAAAACAGCAAGCTTACAGAAA, the sensor-assay potency score (higher = more potent) was -1.05.
Same read-out and setting: the value for ATGTGCAACATAAATACAGAAG was -1.59.
Turning to ATAACCAATACTGGAACAGGGC, the sensor-assay potency score (higher = more potent) was -0.892.

For the next test, the target named is SEC62. The description is as above. As to conditions: shRNA.
Sequence TTCAATATGGTAATCAGCCAAC showed a sensor-assay potency score (higher = more potent) of -1.13.
The sequence TCCATTTCCACTACTGTGCTGG had a sensor-assay potency score (higher = more potent) of -0.484.
Still for that read-out and setting: as for TATGTCTTTATCATATTTCATT, the figure is -1.38.
Still for that read-out and setting: the value for TAGTCAACCACAGACTCCCTGG was -0.485; that for TAAATAAAGCTTCCTCTCCTTT was -0.505; that for TTGTTGGACAGTTGAATCGAAG was -1.44.
The same measure, in the same setting: the value for TTTAAGTCTGCTTTTGGTCCTT was 0.441; that for TTTGTTGGACAGTTGAATCGAA was 0.088; that for TTATGTACAGAATACACTTTAC was -1.09.
TGACTTTTCCTCACTGTCGGAC displayed a sensor-assay potency score (higher = more potent) of -0.575.
The same measure, in the same setting: as for TTCTATAAAATGAAGGACCGAA, the figure is -0.0759.
TAAAGCTTCCTCTCCTTTCTTG had a sensor-assay potency score (higher = more potent) of 0.192.
